Only some compounds are listed: those with a hit (about 17% of all), similar ones and a draw of the others.
TDP1 cell CPT – DT40-hTDP1 cell growth loss with CPT. Potency, µM (top dose mostly 46.2 µM), for the others: top-dose activity change, negative = growth inhibition, usual class: inhibitors. actives 12% (n = 420,000). AID 686979. chicken DT40 Tdp1-/-;hTDP1 cells + 20 nM CPT, ATP luminescence, 48 h; further: on the % scale 0 is the no-effect control and ±100 the full control effect; nearly all actives have a fitted effect of over 55% in size
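Cell growth measured by CellTiter-Glo luminescence after a minimum 48 h, 37 C compound exposure with 20 nM CPT in Tdp1-knockout DT40 cells stably expressing hTDP1, seeded 400/well; qHTS titration format.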
TGFb inhibitor – TGF-b pathway inhibition; AID 588855; Potency, µM (highest dose often 46.1 µM), for inactives: at the top dose activity, negative = inhibition, actives largely listed as inhibitors; HepG2 CAGA-GFP TGF-b/SMAD3 reporter, GFP fluorescence, 18 h; TGF-beta stimulated, 500 pg/mL final; actives 1.2% (n = 410,000); further: on the % scale 0 is the no-effect control and ±100 the full control effect; nearly all actives have a fitted effect of over 65% in size
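HEPG2 CAGA-GFP, 1000 cells/well; 2 h settle, 37 C; cpd via pin tool; TGF-b 500 pg/mL final; 18 h, 37 C; GFP imaging ex488/em500-530; %Activity normalised to -TGF-b and +DMSO controls; CRC fit, curve class.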
S2 tox – cell viability loss in ATXN counter-screen. S2 cells (HEK-293 line with an ATXN2-luciferase reporter) viability, CellTiter-Fluor protease fluorescence, 24 h. Potency, µM (series often up to 56.7 µM), usual class: cytotoxic. actives 0.49% (n = 400,000). AID 651635; further: nearly all actives have a fitted effect of over 40% in size
HepG2 tox – HepG2 cytotoxicity, counter-screen for TGF-b inhibitors. Potency, µM (doses to about 46.1 µM), without a hit: at the top dose activity change, negative = cytotoxicity, hits mostly cytotoxic. actives 0.76% (n = 410,000). HepG2 CAGA-GFP viability, ATP luminescence, 18 h
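CellTiter-Glo luminescence gave cytotoxicity after 18 hours at 37 degrees C. The cells were HepG2 CAGA-GFP in 1% FBS DMEM, stimulated with 500 pg/mL TGF-beta after compound addition. %Activity was normalised to no-cell wells (complete cell-killing) and DMSO (no toxicity), and curves were fitted and classified.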
TDP1 cell noCPT – qHTS for Inhibitors of human tyrosyl-DNA phosphodiesterase 1 (TDP1): qHTS in cells in absence of CPT; DT40 Tdp1-/- hTDP1 cells, no CPT, ATP luminescence, 48 h; Potency, µM (highest dose often 46.2 µM), for inactives: at the highest dose activity change, negative = growth inhibition, hits mostly inhibitors; actives 15% (n = 420,000); AID 686978, 2013; further: on the % scale 0 is the no-effect control and ±100 the full control effect; nearly all actives have a fitted effect of over 55% in size
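Compound effects on proliferation are scored in DT40 Tdp1-/-;hTDP1 cells in the absence of CPT. ATP levels (CellTiter-Glo luminescence) are recorded after a ≥48 hr, 37 °C incubation.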
ATXN2 expr inh – reduces ATXN2 reporter expression in HEK-293 cells. actives 0.72% (n = 360,000). Potency, µM (series often up to 57 µM), inactives show top-dose activity change, negative = inhibition, actives largely listed as inhibitors. HEK-293 ATXN2-luciferase reporter, luminescence, 24 h; further: on the % scale 0 is the no-effect control and ±100 the full control effect; nearly all actives have a fitted effect of over 55% in size
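qHTS (up to 57 uM final) was run with 24 h compound exposure of reporter cells at 37 °C. Each well was multiplexed: SteadyGlo luminescence measured ATXN2-luciferase expression after a fluorogenic Gly-Phe-AFC viability readout (25 uM final).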
Starred values were filed as active, the others as inactive; i = inactive; ? = inconclusive; . = no result shown; [ ] = remark or other dose. The call rests on the fitted dose curve; in most records, active means well fitted curve in the direction sought with a large enough effect; inconclusive means small, poorly fitted or top-dose-only effect, or another doubt; inactive means no such curve, though single readings can be large; an effect the other way counts as inactive or inconclusive. Potency means the concentration at half of the fitted maximal effect.

SMILES	TDP1 cell CPT	TGFb inhibitor	S2 tox	HepG2 tox	TDP1 cell noCPT	ATXN2 expr inh
CCc1cccc(CC)c1NC(=O)CN1C(=O)C(=O)c2ccccc21	5.2µM*	?	i	-40%	3.3µM*	-8%
O=C(c1ccncc1)N(c1ccc2oc3c(c2c1)CCCC3)S(=O)(=O)c1cccc([N+](=O)[O-])c1	-26%	-13%	i	8%	?	-15%
CC(=O)Nc1cc(-c2ccc(N3CCN(C)CC3)cc2)cn2c(-c3cccc(C(C)=O)c3)cnc12	?	?	i	-59%	?	-37%
CCCn1c(N)c(C(=O)CN(C)CC(=O)Nc2ccc(C)cc2)c(=O)[nH]c1=O	-10%	?	i	25%	-24%	-27%
CCN1CCCC1CN(Cc1cc2cc(C)cc(C)c2[nH]c1=O)C(=O)Nc1ccccc1OC (stereo not given)	13µM*	?	?	-33%	21µM*	-3%
Cn1c(COc2ccc([N+](=O)[O-])cc2)nnc1SCC(=O)NCC1CCCO1 (stereo not given)	19%	5%	i	-12%	-6%	-18%
O=C1N=C(N2CCN(Cc3ccccc3)CC2)S/C1=C/c1cccs1	-17%	-16%	i	-44%	12µM*	40%
CC(C)(C)c1cc(C(=O)N/N=C/c2ccc(-c3ccccc3[N+](=O)[O-])o2)n[nH]1	?	?	?	-28%	?	-17%
Cn1c(=O)c2c(SC3CCCC3)nc(C3CC3)nc2n(C)c1=O	?	-2%	i	-11%	21µM*	7%
Cc1coc2c1c(C)cc1oc(=O)c(CC(=O)NCCc3ccc(Cl)cc3)c(C)c12	-23%	0%	.	-5%	?	.
COc1cc(/C=C2\SC(=Nc3ccccc3OC)NC2=O)ccc1O	?	16%	?	-20%	?	0%
CCN(CC(=O)NCc1cccs1)C(=O)c1cccc(S(=O)(=O)N2CC(C)OC(C)C2)c1 (stereo not given)	-21%	-9%	i	-24%	-8%	-10%
Oc1[nH]c2ccccc2c1N=Nc1nc2ccccc2s1	?	11%	i	-21%	?	77%
O=C1c2ccc(Cl)cc2S(=O)(=O)c2cccc(C(=O)N3CCN(c4ncc(Br)cn4)CC3)c21	?	0%	?	-5%	21µM*	?
CCOc1ccc(OCCNC(=O)c2cc(C3CC3)nc3c2cnn3C(C)C)cc1	16µM*	13µM*	i	-34%	5.2µM*	-28%
COc1cc(NC(=O)c2cc(Br)cc(C)c2OC)ccc1NC(=O)C(C)C	?	-2%	i	1%	23µM*	-11%
Cc1ccccc1C(=O)Nc1nnc(-c2ccco2)o1	21µM*	-2%	i	-22%	18µM*	-35%
Cc1onc(C(=O)NCc2ccccn2)c1[N+](=O)[O-]	-4%	2%	i	1%	-5%	-18%[11.3 µM]
Cc1ccc(CNC(=O)C2CC(c3cc(C(F)(F)F)cc(C(F)(F)F)c3)=NO2)o1 (stereo not given)	3.3µM*	-25%	i	-18%	4.6µM*	-22%
C=C(C)CN1CCN(S(=O)(=O)c2ccc(C)c(N(C)S(=O)(=O)c3ccc(C)cc3)c2C)CC1	23µM*	?	i	0%	10µM*	0%
Cc1cc(C)n2nc(-c3sccc3-n3c(C)ccc3C)cc2n1	23µM*	?	i	2%	16µM*	27%
CC(=O)Nc1ccc(NC(=O)C(C)Sc2n[nH]c(-c3ccc(C)cc3)n2)cc1 (stereo not given)	1%	8%	i	4%	-27%	19%
COc1cccc(CSc2nc3n(n2)C(c2ccccc2C)C(C(=O)Nc2ccccc2OC)=C(C)N3)c1 (stereo not given)	?	-2%	i	-1%	?	6%
CCCC(=O)N1c2ccccc2C(N(C(C)=O)c2ccccc2)CC1C (stereo not given)	23µM*	1%	i	-19%	?	-1%
Cc1cc(NC(=O)c2ccc(-c3ccccc3F)o2)no1	?	3%	i	-5%	18µM*	25%
SMILES	TDP1 cell CPT	TGFb inhibitor	S2 tox	HepG2 tox	TDP1 cell noCPT	ATXN2 expr inh
Cc1cc(Br)ccc1NC(=O)CN(C)C(=O)c1cc([N+](=O)[O-])ccc1N1CCOCC1	-24%	-4%	i	-3%	?	-17%
COc1ccc(C)cc1CN(C)c1ccc(S(=O)(=O)N2CCN(C)CC2)cn1	?	-1%	i	5%	?	-13%
O=C(c1cnc2n(c1=O)CCS2)N(c1ccccc1)C1CCCCC1	?	5%	i	3%	?	6%
CCOc1ccc(-c2cccc(NS(=O)(=O)c3ccccc3C(F)(F)F)c2)nn1	?	-5%	i	-53%	26µM*	-8%
COc1ccc(NC(=O)C(=O)NCCc2csc3nc(-c4ccccc4F)nn23)cc1OC	0%	-2%	i	-2%	3%	0%
CCc1ccc(NC(=O)Cn2c(-c3cncs3)nc3ccccc32)cc1	?	-4%	.	-6%	15µM*	.
CC1CN(C)C(C)c2c1oc1ccc(N)cc21 (stereo not given)	?	-3%	i	-23%	10µM*	.
Cc1cc(NC(=O)c2cc(-c3ccccn3)nc3c(Cl)cccc23)no1	-18%	-21%	?	13%	-14%	-16%
CCOC(=O)C1(CCOc2ccccc2)CCN(Cc2ccc(OCCO)cc2)CC1	?	18%	i	-16%	?	-5%
CCCN(C(=O)C1CCN(S(=O)(=O)c2c(C)noc2/C=C/c2ccc(C)cc2)CC1)c1ccccc1F	?	?	.	-7%	23µM*	.
CCOC(=O)c1ccc(NC(=O)N2CCN(c3cccc(OC)c3)CC2)cc1	?	-16%	i	-23%	18µM*	-6%
CCOC(=O)c1noc2ncn(Cc3ccc([N+](=O)[O-])cc3)c(=O)c12	-16%	3%	i	-10%	-8%	-2%
O=C(NCC(c1ccco1)N1CCCC1)c1cn(-c2ccccc2)nc1-c1ccc(F)cc1 (stereo not given)	16µM*	1%	i	0%	10µM*	1%
Cc1ccc(CNC(=O)c2nnc(Cc3cccc(F)c3)o2)cc1	-20%	19%	i	-8%	-22%	-1%
O=C(CCNS(=O)(=O)c1ccccc1)NCC1CCCCC1	-8%	-8%	i	-7%	-27%	1%
Cc1ccc(-c2noc(CCCC(=O)NC3CCCCC3)n2)cc1	?	-24%	i	-16%	13µM*	19%

Screening data (PubChem)
